Experimental data: PubChem BioAssay (NCI)
Values joined by “and” are separate entries in the source; they are usually repeats but may differ in a detail not shown here. Equal entries are not always repeated. This is part of a sample that, as a whole, favours compounds with a hit. Of some 83,000 tested, about 20% had one in any assay.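 Percent growth is the endpoint: 0 to 100 indicates growth inhibition (40 means 60% inhibition), 0 means no net growth, and negative values indicate cell death.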 Active and inactive are the calls of the source. How the source made its calls: active means growth percent below 10; inactive means the rest.

What was measured:
Assay in all cases: NCI-60 one-dose screen, 48 h (100 = growth as untreated, 0 = no growth, -100 = all killed)
Conditions in all cases: 10 µM unless noted
[1] = tested on: NCI-H23 lung
[2] = tested on: NCI-H226 lung
[3] = tested on: NCI-H322M lung
[4] = tested on: HOP-62 NSCLC
[5] = tested on: NCI-H460 lung
[6] = tested on: HOP-92 NSCLC
[7] = tested on: NCI-H522 lung
[8] = tested on: A549/ATCC NSCLC
[9] = tested on: 786-0 renal
[10] = tested on: COLO 205 colon

| SMILES | growth [1] | growth [2] | growth [3] | growth [4] | growth [5] | growth [6] | growth [7] | growth [8] | growth [9] | growth [10] |
| --- | --- | --- | --- | --- | --- | --- | --- | --- | --- | --- |
| Nc1nc2ccccc2c2c(=O)c3ccc(Cl)cc3sc12 | 92% (inactive) | 98.9% (inactive) | 103% (inactive) | 99.1% (inactive) | 72.7% (inactive) | 84.1% (inactive) | 94.3% (inactive) | 94.7% (inactive) | 99.1% (inactive) | 98.4% (inactive) |
| CCCCCCCCCCCCC[C@H](O)C[C@H](O)[C@H](C)N | 99.2% [1.25 µM] (inactive) | 126% [1.25 µM] (inactive) | 102% [1.25 µM] (inactive) | 116% [1.25 µM] (inactive) | 103% [1.25 µM] (inactive) | 56.7% [1.25 µM] (inactive) | 119% [1.25 µM] (inactive) | 89.3% [1.25 µM] (inactive) | 85.9% [1.25 µM] (inactive) | 92.2% [1.25 µM] (inactive) |
| O=C1/C(=C/c2cn(-c3ccccc3)nc2-c2ccccc2)SC(=S)N1c1ccccc1 | 95% (inactive) | 96.2% (inactive) | 99.2% (inactive) | 100% (inactive) | 107% (inactive) | 33.6% (inactive) | 91.3% (inactive) | 105% (inactive) | 105% (inactive) | 117% (inactive) |
| COc1ccccc1/C=C1\COc2ccc(O)cc2C1=O | 101% (inactive) | 102% (inactive) | 104% (inactive) | 101% (inactive) | 93.3% (inactive) | 103% (inactive) | 24.6% (inactive) | 84.6% (inactive) | 97.2% (inactive) | 87.6% (inactive) |
| OCc1cc(CN2CCCCC2)c(O)c2ncccc12 | 75.8% (inactive) | 67.5% (inactive) | 25.9% (inactive) | 35.8% (inactive) | 20.7% (inactive) | 71.9% (inactive) | 80.7% (inactive) | 57.8% (inactive) | 57.9% (inactive) | 47% (inactive) |
| C=C(CNCCO)[C@@H]1CC[C@]2(CO)CC[C@]3(C)[C@H](CC[C@@H]4[C@@]5(C)CCC(NCCc6ccc(O)cc6)C(C)(C)[C@@H]5CC[C@]43C)[C@@H]12 (stereo not given in full) | -63% (active) | -47.6% (active) | -41% (active) | -84.4% (active) | -80.4% (active) | -66.1% (active) | -79.5% (active) | -71.3% (active) | -92.8% (active) | -84.4% (active) |
| Cc1nc2sc(C(=O)Nc3cccc(Cl)c3C)c(N)c2cc1C(O)c1ccccc1 (stereo not given) | 19.8% (inactive) | 43.5% (inactive) | 49.8% (inactive) | 33.6% (inactive) | 3.15% (active) | 30% (inactive) | 4.83% (active) | 16.2% (inactive) | 16.5% (inactive) | -0.762% (active) |
| [2H]C([2H])([2H])Oc1cccc(/C=C/C(=O)/C=C(/C=C/c2cccc(OC([2H])([2H])[2H])c2OC([2H])([2H])[2H])OB(F)F)c1OC([2H])([2H])[2H] | 69.9% (inactive) | 95.4% (inactive) | 106% (inactive) | 99.5% (inactive) | 96.9% (inactive) | 102% (inactive) | 56.9% (inactive) | 93.4% (inactive) | 85.2% (inactive) | 55.2% (inactive) |
| O=C1CCc2c(sc3[nH]c(=S)n(Cc4ccc(Cl)cc4)c(=O)c23)C1 | -12.9% (active) | -8.6% (active) | 11.4% (inactive) | -11.5% (active) | 5.05% (active) | -44.2% (active) | -18.6% (active) | 5.35% (active) | 21% (inactive) | -67.5% (active) |
| N#CSc1c[nH]c2ccc(/C=C/C(=O)/C=C(/C=C/c3ccc4[nH]cc(SC#N)c4c3)OB(F)F)cc12 | -28.3% (active) | -66.1% (active) | 94.9% (inactive) | 14.7% (inactive) | 3.07% (active) | -74.1% (active) | -69.7% (active) | 4.65% (active) | -46.5% (active) | -63.9% (active) |
| Cc1ccc(/C=C2\COc3ccc(O)c(O)c3C2=O)cc1 | 29.1% (inactive) | 61.5% (inactive) | 31.3% (inactive) | -1.56% (active) | 8.32% (active) | -18% (active) | -74.8% (active) | 27.4% (inactive) | -71% (active) | 30.2% (inactive) |
| COc1ccc(C/C(C)=C(/c2ccc(OCCN3CCCC3)cc2)c2ccc(OC(=O)NCc3ccccc3)cc2)cc1 | 93.6% (inactive) | 102% (inactive) | 92% (inactive) | 91.9% (inactive) | 63.8% (inactive) | 66.2% (inactive) | 92.6% (inactive) | 72.3% (inactive) | 69.8% (inactive) | 77% (inactive) |
| COc1ccc(C(=O)N/N=C/c2ccc(O)cc2O)cc1Nc1ccnc(C(F)(F)F)c1 | 32.1% (inactive) | 45% (inactive) | 30.9% (inactive) | 11.8% (inactive) | 24.7% (inactive) | 51.8% (inactive) | 36.2% (inactive) | 53.3% (inactive) | 3.75% (active) | 37.1% (inactive) |
| C=C(C)[C@@H]1CC[C@]2(C(=O)O)CC[C@]3(C)[C@H](CC[C@@H]4[C@@]5(C)CCC(N)C(C)(C)[C@@H]5CC[C@]43C)[C@@H]12 (stereo not given in full) | 81.5% (inactive) | 100% (inactive) | 68.9% (inactive) | 80.4% (inactive) | 33.1% (inactive) | 88.1% (inactive) | 11.7% (inactive) | 47.9% (inactive) | 0.398% (active) | -21.4% (active) |
| Cc1ccc2[nH]c(=S)[nH]c(=O)c2c1 | 100% (inactive) | 102% (inactive) | 102% (inactive) | 99.4% (inactive) | 106% (inactive) | 93.4% (inactive) | 94.7% (inactive) | 98.9% (inactive) | 94.9% (inactive) | 117% (inactive) |
| N#C/C(=N\Nc1ccc(Cl)cc1)C(=O)Nc1cc(-c2ccccc2)nn1-c1ccccc1 | 1.09% (active) | 51.5% (inactive) | 11.9% (inactive) | 61.4% (inactive) | 8.34% (active) | -23.4% (active) | 7.38% (active) | 33.8% (inactive) | 45.2% (inactive) | 65.4% (inactive) |
| CCn1cc(C(=O)NN=C2CCCC2)c(=O)c2ccc(C)nc21 | 98.9% (inactive) | 82.9% (inactive) | 82.4% (inactive) | 93.3% (inactive) | 92.9% (inactive) | 90.6% (inactive) | 88.8% (inactive) | 90.3% (inactive) | 93.1% (inactive) | 104% (inactive) |
| COC(=O)[C@H]1Cc2c([nH]c3ccccc23)[C@@H](c2cccs2)N1 | 104% (inactive) | 98.3% (inactive) | 100% (inactive) | 102% (inactive) | 105% (inactive) | 105% (inactive) | 78.9% (inactive) | 103% (inactive) | 91.4% (inactive) | 131% (inactive) |
| CC(C)(C)c1cc(NC(=O)Nc2ccc(-c3cn4c(n3)sc3cc(OCCN5CCOCC5)ccc34)cc2)no1 | 23.9% (inactive) and 42.6% (inactive) | 17.8% (inactive) | 34.9% (inactive) and 54.5% (inactive) | 35.7% (inactive) and -26.2% (active) | -10.7% (active) and 10.4% (inactive) | -2.21% (active) and -1.85% (active) | -3.14% (active) and 10.6% (inactive) | 28.3% (inactive) and 17.3% (inactive) | -9.92% (active) and 7.85% (active) | 10.7% (inactive) and -43.9% (active) |
| c1ccc(-c2cc(-c3cc(-c4ccccc4)on3)no2)cc1 | 74.9% (inactive) | 98.8% (inactive) | 89.9% (inactive) | 107% (inactive) | 45% (inactive) | 86.1% (inactive) | 62.2% (inactive) | 78.9% (inactive) | 106% (inactive) | 94.2% (inactive) |
| COC(=O)c1nc(-c2ccc(C)cc2)oc1S(=O)(=O)c1ccc(Cl)cc1 | 91.3% (inactive) | 96% (inactive) | 99.6% (inactive) | 97.4% (inactive) | 109% (inactive) | 95.1% (inactive) | 59.6% (inactive) | 100% (inactive) | 86.1% (inactive) | 70.5% (inactive) |
| CCCNNC(=O)/C=C/c1ccc(CNCCc2c(C)[nH]c3ccccc23)cc1 | 38.6% [2.5 µM] (inactive) | 33.6% [2.5 µM] (inactive) | 15.9% [2.5 µM] (inactive) | 3.81% [2.5 µM] (active) | 23.8% [2.5 µM] (inactive) | -5.2% [2.5 µM] (active) | 19.7% [2.5 µM] (inactive) | 14% [2.5 µM] (inactive) | 22.8% [2.5 µM] (inactive) | -55.7% [2.5 µM] (active) |
